Here are results for 57 compounds from PubChem BioAssay (NCATS).

Results filed as inconclusive are left out. Unmarked numbers belong to inactive results. Calls of active or inactive are those of the source. The call rests on the fitted dose curve; in most records, active means well fitted curve in the direction sought with a large enough effect; inconclusive means small, poorly fitted or top-dose-only effect, or another doubt; inactive means no such curve, though single readings can be large; an effect the other way counts as inactive or inconclusive.

Assay [1] concerns the target Rap guanine nucleotide exchange factor 3 (Homo sapiens) (UniProt O95398). The assay can be described thus: Confirmatory qHTS for agonist of cAMP-regulated guanine nucleotide exchange factor 3 (EPAC1) (AID 1645881). Further: nearly all actives have a fitted effect of over 75% in size. Further: potency means the concentration at half of the fitted maximal effect.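 On activation: EPAC1 catalysed release of BODIPY-GDP from Rap1B seen as fluorescence loss; 100% = effect of cAMP agonist control.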 On the technique in general: qHTS replaces the single test concentration by a dilution series.
Assay [2] has as its target Rap guanine nucleotide exchange factor 4 (Homo sapiens) (UniProt Q8WZA2). The assay is described as follows: Confirmatory qHTS for antagonist of cAMP-regulated guanine nucleotide exchange factor 4 (EPAC2) (AID 1645885). Further: nearly all actives have a fitted effect of over 25% in size. Further: potency means the concentration at half of the fitted maximal effect. On activity change, negative = inhibition: on the % scale 0 is the no-effect control and ±100 the full control effect.
The target of assay [3] is Rap guanine nucleotide exchange factor 3 (Homo sapiens) (UniProt O95398). The assay can be described thus: Counterscreen qHTS for antagonist of cAMP-regulated guanine nucleotide exchange factor 3 (EPAC1) (AID 1645888).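 Further: fluorescence loss as bound BODIPY-GDP is released from Rap1B; % of control where 0% means no effect.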 The gist of the method:
(§1)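 Measured: fluorescence of BODIPY-GDP bound to Rap1B, which falls as exchange proceeds. Conditions include 50 uM competing GDP, 5 and 30 min reads, and a later cAMP challenge for antagonist detection.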

For assay [4] the target is unchanged. The assay is described as follows: Counterscreen qHTS for agonist of cAMP-regulated guanine nucleotide exchange factor 3 (EPAC1) (AID 1645889). Further: nearly all actives have a fitted effect of over 40% in size. Further: potency means the concentration at half of the fitted maximal effect. On activation: % of control where 0% means no effect. The gist of the method:
as §1
Background: A counterscreen serves to expose hits that act by an unwanted route or on another target.

Assay [5] can be described thus: qHTS for Inhibitors of the vitamin D receptor (VDR): Hit Validation using a Texas Red Assay (AID 602201). Further: potency means the concentration at half of the fitted maximal effect. The gist of the method:
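Fluorescence polarization (Ex 595/Em 615 nm) of Texas Red (7 nM) with 1.5 uM VDR-LBD and LG19078 (final concentrations). Compounds were incubated for 2 hours at room temperature.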

Chain of Rap guanine nucleotide exchange factor 3 (Homo sapiens) (O95398 whole entry, looked up): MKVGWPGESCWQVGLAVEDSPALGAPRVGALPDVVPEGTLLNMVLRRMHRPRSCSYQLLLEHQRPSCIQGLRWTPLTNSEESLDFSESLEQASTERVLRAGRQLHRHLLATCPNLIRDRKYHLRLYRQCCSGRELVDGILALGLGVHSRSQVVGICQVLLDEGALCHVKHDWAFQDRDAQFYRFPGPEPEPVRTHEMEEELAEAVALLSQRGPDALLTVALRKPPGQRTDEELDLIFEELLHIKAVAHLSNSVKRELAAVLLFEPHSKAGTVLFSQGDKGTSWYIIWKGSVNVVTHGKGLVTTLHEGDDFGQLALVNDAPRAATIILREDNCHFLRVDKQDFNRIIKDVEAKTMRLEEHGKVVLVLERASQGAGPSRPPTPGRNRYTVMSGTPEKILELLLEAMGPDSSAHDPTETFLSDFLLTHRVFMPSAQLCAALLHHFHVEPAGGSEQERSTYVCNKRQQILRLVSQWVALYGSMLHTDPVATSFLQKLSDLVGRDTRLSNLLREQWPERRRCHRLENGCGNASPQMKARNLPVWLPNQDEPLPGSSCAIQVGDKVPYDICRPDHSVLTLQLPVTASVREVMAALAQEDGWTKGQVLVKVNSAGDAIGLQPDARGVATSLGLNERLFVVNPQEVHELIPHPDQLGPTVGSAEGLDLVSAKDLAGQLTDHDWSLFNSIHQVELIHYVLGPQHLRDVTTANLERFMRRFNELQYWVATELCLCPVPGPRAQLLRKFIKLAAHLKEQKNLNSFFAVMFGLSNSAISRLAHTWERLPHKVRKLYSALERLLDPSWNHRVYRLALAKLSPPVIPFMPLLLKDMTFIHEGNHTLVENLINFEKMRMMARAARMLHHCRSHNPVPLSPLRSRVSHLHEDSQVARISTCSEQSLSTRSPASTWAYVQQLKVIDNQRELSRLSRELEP
Chain of Rap guanine nucleotide exchange factor 4 (Homo sapiens) (Q8WZA2 whole entry, looked up): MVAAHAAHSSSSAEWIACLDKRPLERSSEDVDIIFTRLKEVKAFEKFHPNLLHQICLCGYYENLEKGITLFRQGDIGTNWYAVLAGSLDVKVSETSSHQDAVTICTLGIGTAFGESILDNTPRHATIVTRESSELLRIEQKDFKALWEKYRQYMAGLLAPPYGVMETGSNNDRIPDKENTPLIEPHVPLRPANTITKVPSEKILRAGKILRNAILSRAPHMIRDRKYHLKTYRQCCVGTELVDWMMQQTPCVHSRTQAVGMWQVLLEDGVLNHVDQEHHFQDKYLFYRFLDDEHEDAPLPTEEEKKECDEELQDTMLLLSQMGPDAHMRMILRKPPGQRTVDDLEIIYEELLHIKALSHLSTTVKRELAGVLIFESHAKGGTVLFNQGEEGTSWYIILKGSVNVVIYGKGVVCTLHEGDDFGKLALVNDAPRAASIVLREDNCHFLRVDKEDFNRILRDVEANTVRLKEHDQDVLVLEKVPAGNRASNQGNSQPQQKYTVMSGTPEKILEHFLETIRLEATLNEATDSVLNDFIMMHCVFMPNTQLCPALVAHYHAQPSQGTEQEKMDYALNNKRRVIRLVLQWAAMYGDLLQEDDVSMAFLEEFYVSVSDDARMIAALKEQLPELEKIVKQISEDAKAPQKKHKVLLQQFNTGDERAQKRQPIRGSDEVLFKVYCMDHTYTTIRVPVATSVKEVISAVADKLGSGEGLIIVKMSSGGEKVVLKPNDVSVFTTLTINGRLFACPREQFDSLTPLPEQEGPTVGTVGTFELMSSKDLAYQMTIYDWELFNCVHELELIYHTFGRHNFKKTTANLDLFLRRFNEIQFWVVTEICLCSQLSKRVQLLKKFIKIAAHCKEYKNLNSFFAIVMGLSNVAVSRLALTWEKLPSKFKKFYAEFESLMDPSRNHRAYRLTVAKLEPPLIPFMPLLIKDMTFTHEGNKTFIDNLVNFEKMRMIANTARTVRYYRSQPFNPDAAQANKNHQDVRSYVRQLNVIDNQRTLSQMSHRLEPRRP

With `CCOc1cc2c(cc1/C=C/c1noc(C)c1[N+](=O)[O-])OC(C)C2` (stereo not drawn), the Potency entry in assay [1] and in assay [2] was “inactive” throughout. For the same compound, in assay [3], the activity change, negative = inhibition is -13.8% [at 30.8 µM].
Consider `Clc1ccc(OCCn2c(-c3ccco3)nc3ccccc32)cc1`, for which the Potency entry in assay [1], in assay [2] and in assay [3] was “inactive” each time.
Turning to `O=C1NNC(c2ccccc2)=N/C1=C\c1ccccc1Cl`, the Potency entry in assay [1], in assay [2] and in assay [3] was “inactive” throughout.
Turning to `O=C(Cn1c(=O)c2ccccc2n(CC(=O)Nc2ccc(Cl)cc2)c1=O)NCCc1ccccc1`, the Potency result in assay [1], in assay [2] and in assay [3] was “inactive” in each case.
Consider `Cc1nn(-c2ccccc2)c2nc(N)c(C#N)c(-c3ccc(O)c(O)c3)c12`, for which the Potency entry in assay [1], in assay [2] and in assay [3] was “inactive” in each case.
Turning to `Cc1ccc(-c2nc3ccc(C)cn3c2Cc2cccc(F)c2)cc1`, the Potency result in assay [1], in assay [2] and in assay [3] was “inactive” throughout.
Regarding `N#C/C(=C\c1ccc(-c2ccccc2C(=O)O)o1)c1nc2ccccc2[nH]1`, the Potency result in assay [1] and in assay [3] was “inactive” throughout. Moreover, in assay [2], the outcome was “inactive [at 12.7 µM]”.
On to `CCn1c(SCC(=O)c2ccc(O)c(O)c2)nnc1-c1ccccc1OC`, for which the Potency result in assay [1] and in assay [3] was “inactive” in each case. Moreover, the Potency in assay [2] is 9.53 µM (active).
For `COc1ccc2c(c1)Cc1sc(NC(=O)c3ccccc3Br)nc1-2`, the Potency entry in assay [1] and in assay [3] was “inactive” each time. Moreover, the outcome in assay [2] is “inactive [at 12.7 µM]”.
Take `Cc1ccc(CNC(=O)c2cccc3c2C(=O)c2ccc(N4CCCCC4)cc2S3(=O)=O)cc1`: the Potency in assay [1] and in assay [4] was 11.2 µM (active) each time. The Potency entry in assay [2] is “inactive”. Further, the activity change, negative = inhibition in assay [3] is -7.83% [at 30.8 µM].
`CN(CC(=O)Nc1ccc(Cl)c(C(F)(F)F)c1)C(=O)c1ccc2c(c1)OCCO2`: the Potency entry in assay [1], in assay [2], in assay [3] and in assay [4] was “inactive” in each case.
Take `COc1ccc(OC)c(NC(=O)CSc2ncnc3sc(C)cc23)c1`: the Potency result in assay [1], in assay [2], in assay [3] and in assay [4] was “inactive” throughout.
For the compound `O=C(O)c1ccc(NS(=O)(=O)c2ccc3c(c2)C2C=CCC2C(c2ccccc2F)N3)cc1` (stereo not drawn), the Potency result in assay [1] and in assay [3] was “inactive” throughout. The values for the Potency in assay [2] and in assay [4] were 75.7 µM (active) and 44.7 µM (active), respectively.
`COC(=O)c1ccc(OCC2c3cc(OC)c(OC)cc3CCN2C(=O)c2ccc(OC)cc2)cc1` (stereo not drawn): the Potency entry in assay [1], in assay [2] and in assay [3] was “inactive” each time.
As for `COc1ccc(OC)c(NC(=O)CSc2nccn2-c2cc(C)cc(C)c2)c1`, the Potency result in assay [1], in assay [2], in assay [3] and in assay [4] was “inactive” each time.
As for `CCCN1C(=O)c2[nH]nc(-c3ccc(F)cc3)c2C1c1ccc(O)c(OCC)c1` (stereo not drawn), the Potency result in assay [1], in assay [2], in assay [3] and in assay [4] was “inactive” throughout.
On to `COc1ccc(NC(=O)COC(=O)CCCOc2ccc(Cl)cc2Cl)cc1Cl`, for which the Potency entry in assay [1], in assay [3] and in assay [4] was “inactive” throughout. Besides, the Potency in assay [2] is 6.01 µM (active).
`Cc1ccc(C2CC2/C(=N/O)c2ccc(F)cc2)cc1` (stereo not drawn): the Potency entry in assay [1] and in assay [4] was “inactive” each time. Moreover, the Potency in assay [2] was 37.9 µM (active).
Regarding `O=C1OC(Cc2ccccc2)(c2ccccc2)c2ccccc21` (stereo not drawn), the Potency result in assay [1], in assay [2], in assay [3] and in assay [4] was “inactive” throughout.
For `Cc1nc(NC(=O)c2c(-c3ccccc3)c(-c3ccccc3)nn(C)c2=O)sc1C`, the Potency entry in assay [1], in assay [2], in assay [3] and in assay [4] was “inactive” in each case.
As for `Cn1cccc1/C=C1\SC(=S)N(NC(=O)c2cccc(Cl)c2)C1=O`, the Potency result in assay [1], in assay [2], in assay [3] and in assay [4] was “inactive” each time.
In the case of `COc1ccc(-c2nc3ccccc3n2Cc2ccccc2)cc1`, the Potency result in assay [1], in assay [2] and in assay [3] was “inactive” each time.
As for `Cc1nc(N)sc1-c1csc(Nc2ncccn2)n1`, the Potency entry in assay [1], in assay [2], in assay [3] and in assay [4] was “inactive” each time.
`COC(=O)CN(c1nc(C)c(Br)c(OC)n1)S(=O)(=O)c1ccccc1`: the Potency result in assay [1] and in assay [3] was “inactive” in each case.
For the compound `O=S(=O)(c1cccc2ccccc12)N1CCCCC1`, the Potency entry in assay [1], in assay [3] and in assay [4] was “inactive” each time. In assay [2], the Potency was 21.3 µM (active).
Consider `Cc1ccccc1OCC(=O)Nc1ccc(C(=O)OCc2cc(=O)n3c(C)csc3n2)cc1`, for which the Potency entry in assay [1], in assay [2], in assay [3] and in assay [4] was “inactive” in each case.
Regarding `Cc1cccc(C)c1Nc1c(-c2ccc(Cl)s2)nc2ncccn12`, the Potency result in assay [1], in assay [2] and in assay [3] was “inactive” throughout.
On to `COc1ccc(/C=C2\SC(=S)N(CCC(=O)N3CCCCC3CCO)C2=O)cc1` (stereo not drawn), for which the Potency entry in assay [1], in assay [2], in assay [3] and in assay [4] was “inactive” throughout.
As for `COc1ccc(Cl)cc1C1CC(=O)Nc2cc3c(cc21)OCCO3` (stereo not drawn), the Potency entry in assay [1], in assay [2] and in assay [3] was “inactive” each time.
For `Cc1cccc2sc(N(Cc3cccnc3)C(=O)c3cccs3)nc12`, the Potency entry in assay [1], in assay [2] and in assay [3] was “inactive” each time. Also, in assay [4], the Potency is 25.1 µM (active).
Take `N/C(CSc1nc(-c2ccccc2)c(-c2ccccc2)o1)=N\O`: the Potency result in assay [1] and in assay [3] was “inactive” each time. The Potency in assay [2] was 16.9 µM (active).
`CC1=Nc2ccccc2/C1=C/c1sc(=N)n(-c2nccs2)c1O`: the Potency result in assay [1], in assay [2] and in assay [3] was “inactive” throughout. For the same compound, the Potency in assay [4] is 56.2 µM (active).
`Cc1cccc(Cn2nnc3c(=O)[nH]c(C4CCCN(C(=O)c5ccc(C(C)(C)C)cc5)C4)nc32)c1` (stereo not drawn): the Potency entry in assay [1] and in assay [4] was “inactive” in each case. Besides, the outcome in assay [2] is “inactive [at 12.7 µM]”.
On to `CC(C)(C)c1cc(NCCCn2ccnc2)n2ncc(-c3ccccc3)c2n1`, for which the Potency result in assay [1], in assay [2] and in assay [4] was “inactive” each time.
In the case of `Cc1ccc2c(c1)-c1c(cnn1CC(=O)N1CCN(c3cccc(C(F)(F)F)c3)CC1)CO2`, the Potency result in assay [1] and in assay [3] was “inactive” throughout. Further, the outcome in assay [2] is “inactive [at 12.7 µM]”.
Turning to `CC(C)C(NC(=O)C1CC(=O)N(Cc2ccccc2)C1)c1nc2ccccc2[nH]1` (stereo not drawn), the Potency result in assay [1], in assay [2], in assay [3] and in assay [4] was “inactive” in each case.
As to `Cc1csc2nc(-c3cccc(NC(=O)c4cccc(F)c4)c3)cn12`, the Potency entry in assay [1], in assay [2] and in assay [3] was “inactive” in each case.
With `CN(C)c1ccc(/C=C2\C(=N)N3N=C(CC(=O)N4CCCCC4)SC3=NC2=O)cc1`, the Potency entry in assay [1], in assay [2], in assay [3] and in assay [4] was “inactive” each time.
Consider `Cc1ccc2c(c1)N(Cc1cccc(Cl)c1)C(=O)c1cccnc1O2`, for which the Potency result in assay [1] and in assay [3] was “inactive” in each case. Moreover, the Potency in assay [2] is 47.8 µM (active).
As to `Cn1cc(/C=C/c2cc[n+](C)cc2)c2cc(F)ccc21`, the Potency result in assay [1], in assay [2], in assay [3] and in assay [4] was “inactive” each time.
As to `COc1ccccc1/C=C(/C(=O)OCC(=O)Nc1ccc(N(C)C)cc1)c1ccccc1`, the Potency result in assay [1], in assay [3] and in assay [4] was “inactive” in each case. Also, the Potency in assay [2] is 5.36 µM (active).
Consider `CC(=O)Nc1ccc(S(=O)(=O)N2CCN(c3cc(C)ccc3C)CC2)cc1`, for which the Potency result in assay [1] and in assay [3] was “inactive” throughout.
Take `CC1=CC(C)(C)N2C(=O)C(=Nc3ccc(O)cc3)c3cccc1c32`: the Potency entry in assay [1], in assay [2], in assay [3] and in assay [4] was “inactive” each time.
Consider `Cc1cc(N(CCO)Cc2ccccc2)n2nc(-c3ccc(C(C)(C)C)cc3)nc2n1`, for which the Potency result in assay [1], in assay [2], in assay [3] and in assay [4] was “inactive” each time.
On to `Cc1ccc2c(c1)OC(=O)CC2c1ccccc1` (stereo not drawn), for which the Potency result in assay [1] and in assay [3] was “inactive” in each case.
Take `Cc1ccc(SCC(=O)Nc2ccccc2N2CCOCC2)cc1`: the Potency result in assay [1], in assay [2], in assay [3] and in assay [4] was “inactive” throughout.
Regarding `COc1ccc2c(c1)Cc1sc(NC(=O)c3cccc(C)c3)nc1-2`, the Potency in assay [5] is 10 µM (active). Besides, the Potency result in assay [1], in assay [2] and in assay [3] was “inactive” in each case.
For `Cc1nc2c(C(=O)NCc3ccccc3Cl)c[nH]n2c(=O)c1Cc1cccc(Cl)c1`, the Potency entry in assay [1], in assay [2], in assay [3] and in assay [4] was “inactive” each time.
For the compound `COc1ccccc1C1CC(=O)Oc2cc(C)c(Br)c(C)c21` (stereo not drawn), the Potency entry in assay [1] and in assay [3] was “inactive” each time.
For `COC(=O)c1ccc2nc(-c3ccc(Cl)cc3)c(Cc3ccsc3)n2c1`, the Potency result in assay [1], in assay [3] and in assay [4] was “inactive” throughout.
Consider `CCOc1ccc(C2C3=C(CCCC3=O)Nc3ccc4ncccc4c32)cc1` (stereo not drawn), for which, in assay [1], the Potency entry is “inactive”. Moreover, in assay [3], the activity change, negative = inhibition is -12.5% [at 30.8 µM].
In the case of `O=C1Nc2ccccc2/C1=N\N=C\c1ccc(O)c(O)c1`, the Potency entry in assay [1] and in assay [3] was “inactive” in each case.
As to `COC(=O)c1ccc2nc(-c3ccco3)c(Cc3cccc(F)c3)n2c1`, the Potency entry in assay [1], in assay [3] and in assay [4] was “inactive” throughout.
Regarding `O=C(Nc1ccc(F)cc1)c1cccc(N2C(=O)C3C4C=CC(C5CC45)C3C2=O)c1` (stereo not drawn), the Potency result in assay [1] and in assay [3] was “inactive” each time.
Regarding `COc1ccc(C(=O)c2oc3ccc(OC)cc3c2N)cc1`, the Potency entry in assay [1], in assay [3] and in assay [4] was “inactive” in each case.
`CN(Nc1cccc(Cl)c1)c1cccc(Cl)c1`: the Potency entry in assay [1] and in assay [3] was “inactive” in each case.
For the compound `CSc1nc(N)c(C(=O)N(c2ccccc2)c2ccccc2)s1`, in assay [1], the Potency result is “inactive”. In addition, the activity change, negative = inhibition in assay [3] was -10.5% [at 30.8 µM]. Besides, the activation in assay [4] was 22.8% [at 30.8 µM].
